Source: PubChem (National Center for Advancing Translational Sciences (NCATS))
Compounds with a hit are over-represented: about 3.1% of the library has one in this group of screens.
TSHR antag – Antagonists of the Thyroid Stimulating Hormone Receptor: HTS campaign | Thyrotropin receptor (Homo sapiens), P16473 | TSHR-expressing cells, TSH-stimulated cAMP HTRF, 2 h; active compounds read low | activity change, negative = inhibition, % at 11.5 µM | actives 0.2% (n = 330,000);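 active means activity change below a set negative limit, meaning inhibition stronger than a set level, cut at about -70% in these data; inconclusive means activity change between two set negative limits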
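Cell-based HTRF cAMP assay; TSHR cells + compound, TSH EC80 (4nM final), 2 h, 37 deg C. Lysis with anti-cAMP cryptate and cAMP-d2, 30 min RT, read 665/620 nm.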
uPA surface inh – qHTS for Inhibitors of Cell Surface uPA Generation. cell surface uPA generation assay, qHTS. Potency, µM (highest dose often 38.3 µM), usual class: inhibitors. actives 0.31% (n = 330,000). AID 540303, 2011; active means well fitted inhibition curve with a large enough effect; inconclusive means small, poorly fitted or top-dose-only effect; inactive means no such curve, though single readings can be large or run the other way; tested in mouse RAW 264.7 cells; further: nearly all actives have a fitted effect of over 55% in size
PLK1 PBD inh – qHTS for Inhibitors of PLK1-PDB (polo-like kinase 1 - polo-box domain): Primary Screen; Plk1 PBD binding of FITC phosphopeptide, fluorescence polarization; Potency, µM, usual class: inhibitors; Serine/threonine-protein kinase PLK1 (Homo sapiens), P53350; actives 2.8% (n = 360,000); further: series mostly up to about 57 µM; nearly all actives have a fitted effect of over 65% in size
VDR inhibitor – Inhibitors of the vitamin D receptor (VDR): qHTS | VDR-SRC2-3 peptide fluorescence polarization, 2 h | Potency, µM, usual class: inhibitors | actives 0.93% (n = 400,000) | AID 504847, 2011
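Inhibition of the VDR/SRC2-3 peptide interaction is quantified by fluorescence polarization. Compounds (23 nl, pintool) incubate with the reagents for 2 hours at ambient room temperature.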
TSG101-PTAP inh – qHTS Assay for Iinhibitors of HIV-1 Budding by Blocking the Interaction of PTAP/TSG101. Tumor susceptibility gene 101 protein (Homo sapiens), Q99816. Fluorescence polarization, FITC-PTAP peptide / Tsg101 binding. Potency, µM (top dose mostly 115 µM), most hits filed as inhibitors. 340,000 tested, under 10 active. AID 493005, 2010; active means well fitted inhibition curve with a large enough effect in the main read-out, with a control signal flat, not every such curve was filed as active; inconclusive means small, poorly fitted or top-dose-only effect, or effect the other way, or a change in a side signal; inactive means no such curve, though single readings can be large or run the other way
Target sequence (Q99816 whole entry, looked up): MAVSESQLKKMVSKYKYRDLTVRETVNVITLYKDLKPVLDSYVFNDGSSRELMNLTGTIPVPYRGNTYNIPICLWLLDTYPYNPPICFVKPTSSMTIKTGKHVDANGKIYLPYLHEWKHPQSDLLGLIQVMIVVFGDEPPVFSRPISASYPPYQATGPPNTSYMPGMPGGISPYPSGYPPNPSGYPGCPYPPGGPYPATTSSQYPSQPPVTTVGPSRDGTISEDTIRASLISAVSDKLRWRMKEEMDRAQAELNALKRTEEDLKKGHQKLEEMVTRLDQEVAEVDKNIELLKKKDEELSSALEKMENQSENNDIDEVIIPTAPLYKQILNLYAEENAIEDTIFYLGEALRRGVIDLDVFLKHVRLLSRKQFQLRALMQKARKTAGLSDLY
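Fluorescence anisotropy tracks displacement of a FITC-tagged PTAP peptide (50 nM) from the Tsg101 binding domain (10 uM), following a 20 min room-temperature incubation at pH 7.5.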
Hits are given with their value. Unless noted, the call rests on the fitted dose curve; in most records, active means well fitted curve in the direction sought with a large enough effect; inconclusive means small, poorly fitted or top-dose-only effect, or another doubt; inactive means no such curve, though single readings can be large; an effect the other way counts as inactive or inconclusive.

Screening CCCNC(=O)NC(=O)c1cnccc1C(F)(F)F returned TSHR antag inactive, uPA surface inh inactive, PLK1 PBD inh inactive, VDR inhibitor inactive and TSG101-PTAP inh inactive.
Cc1c(C(=O)N2CCN(c3ccc(F)cc3)CC2)sc2nc3n(c(=O)c12)CCC3 was read as TSHR antag inactive, uPA surface inh inactive, PLK1 PBD inh 21µM, VDR inhibitor inactive and TSG101-PTAP inh inactive.
Screening COc1ccccc1CNC(=O)c1ccc(-c2nc(CS(=O)(=O)c3ccc(C)cc3)c(C)o2)cc1 returned VDR inhibitor inactive.
Screening CCOc1cc(N2CCOCC2)c(OCC)cc1NC(=O)c1cccc(S(=O)(=O)N2CCOCC2)c1 returned TSHR antag -88, uPA surface inh inactive, PLK1 PBD inh inactive, VDR inhibitor inactive and TSG101-PTAP inh inactive.
For O=C(CSCc1cnn(-c2ccccc2)c1-n1cccc1)NCc1ccccc1F the results were VDR inhibitor inactive.
For COc1ccc(S(=O)(=O)Cc2ccc(C(=O)N3CCN(c4cccc(C)c4)C(C)C3)o2)cc1 (centres undefined) the results were TSHR antag inactive, uPA surface inh 5.62µM, PLK1 PBD inh inactive, VDR inhibitor inactive and TSG101-PTAP inh inactive.
`Cn1cccc1Cc1nnc(SCC(=O)NCC2CCCO2)n1CCc1ccccc1` (centres undefined) gave TSHR antag inactive, uPA surface inh inactive, PLK1 PBD inh inactive and VDR inhibitor inactive.
For Cc1c(-c2ccccc2)sc(N)c1C(=O)N1CCOCC1 the results were TSHR antag inactive, uPA surface inh inactive, PLK1 PBD inh 24µM, VDR inhibitor inactive and TSG101-PTAP inh inactive.
For CCc1ccc(NC(=S)Nn2cnnc2)cc1 the results were TSHR antag inactive, uPA surface inh inactive, PLK1 PBD inh 17µM, VDR inhibitor inactive and TSG101-PTAP inh inactive.
Screening O=C(Cn1nc(C(=O)O)c2ccccc2c1=O)NCc1ccco1 returned TSHR antag inactive, uPA surface inh inactive, PLK1 PBD inh 21µM, VDR inhibitor inactive and TSG101-PTAP inh inactive.
Screening CCc1ccc(S(=O)(=O)c2nnn3c2nc(N2CCN(c4ccccc4)CC2)c2cc(Cl)ccc23)cc1 returned VDR inhibitor inactive.
Screening CC(=O)N1c2ccccc2N(Cc2ccc(C)cc2C)C(=O)C1(C)C returned TSHR antag inactive, uPA surface inh 7.1µM, PLK1 PBD inh inactive, VDR inhibitor inactive and TSG101-PTAP inh inactive.
For COC(=O)c1ccc(N2CCC(C)CC2)c(N)c1 the results were TSHR antag inactive, PLK1 PBD inh 21µM, VDR inhibitor inconclusive and TSG101-PTAP inh inactive.
Screening CCOC(=O)CNC(=O)CSc1ncnc2c1nnn2-c1ccc(F)cc1 returned TSHR antag inactive, uPA surface inh inactive, PLK1 PBD inh inactive, VDR inhibitor inactive and TSG101-PTAP inh inactive.
For O=C1/C(=C\c2ccc(O)c(O)c2)Oc2c1ccc(O[C@@H]1O[C@H](CO)[C@@H](O)[C@H](O)[C@H]1O)c2O the results were VDR inhibitor inactive.
`CC(CCc1ccccc1)NC(=O)CN1CCc2ccccc2C1` (centres undefined) gave TSHR antag inactive, uPA surface inh inactive, PLK1 PBD inh 26.7µM, VDR inhibitor inactive and TSG101-PTAP inh inactive.
CC(C)CSc1nc2c(c(=O)[nH]c(=O)n2C)n1CC(O)COc1cccc2ccccc12 (centres undefined) was read as TSHR antag inactive, uPA surface inh inactive, PLK1 PBD inh 11µM, VDR inhibitor inconclusive and TSG101-PTAP inh inactive.
For CCN1CCN(C(=O)c2cc(-c3ccc(Cl)s3)nc3ccccc23)CC1 the results were TSHR antag inactive, uPA surface inh inactive, PLK1 PBD inh inactive, VDR inhibitor inactive and TSG101-PTAP inh inactive.
Screening CCCCS(=O)(=O)c1oc(-c2cccs2)nc1S(=O)(=O)c1ccc(F)cc1 returned VDR inhibitor 10µM.
Cc1nc(SC2CC(=O)N(c3ccccc3)C2=O)n[nH]1 (centres undefined) was read as TSHR antag inactive, uPA surface inh inactive, PLK1 PBD inh 29.9µM, VDR inhibitor inactive and TSG101-PTAP inh inactive.
For O=C(O)c1cc(O)c2c(c1)[C@@H]([C@H]1c3cc(C(=O)O)cc(O)c3C(=O)c3c(O[C@@H]4O[C@H](CO)[C@@H](O)[C@H](O)[C@H]4O)cccc31)c1cccc(OC3O[C@H](CO)[C@@H](O)[C@H](O)[C@H]3O)c1C2=O (some centres undefined) the results were TSHR antag inactive, uPA surface inh inconclusive, PLK1 PBD inh 0.844µM, VDR inhibitor inactive and TSG101-PTAP inh inactive.
O=C(CN1C(=O)NC2(CCCCCCC2)C1=O)Nc1c(Cl)cccc1Cl was read as TSHR antag inactive, uPA surface inh inactive, PLK1 PBD inh inactive, VDR inhibitor inactive and TSG101-PTAP inh inactive.
Cn1c(=O)[nH]c(=O)c2c1nc(SCCO)n2CC(O)COc1ccccc1 (centres undefined) was read as TSHR antag inactive, uPA surface inh inactive, PLK1 PBD inh 24µM, VDR inhibitor inactive and TSG101-PTAP inh inactive.
CC(=O)Nc1ccc(Sc2ccc([N+](=O)[O-])o2)cc1 was read as uPA surface inh inactive, PLK1 PBD inh 21µM, VDR inhibitor inconclusive and TSG101-PTAP inh inactive.
For Cc1nc2c3ccccc3n(Cc3ccccc3F)c2s1 the results were TSHR antag inactive, uPA surface inh inconclusive, PLK1 PBD inh inactive, VDR inhibitor 44.7µM and TSG101-PTAP inh inactive.
COc1cc(/C=C2\C(=N)N3N=C(S(C)(=O)=O)SC3=NC2=O)ccc1OS(=O)(=O)c1ccccc1 was read as TSHR antag inactive.
CCN1CCN(C(=S)Nc2ccc(Cl)c(Cl)c2)CC1 was read as TSHR antag inactive, uPA surface inh inactive, PLK1 PBD inh inactive, VDR inhibitor inactive and TSG101-PTAP inh inactive.
CN1CCN(C(c2ccc(C(F)(F)F)cc2)c2ccc3cccnc3c2O)CC1 (centres undefined) was read as TSHR antag inactive, uPA surface inh inactive, PLK1 PBD inh 3.8µM, VDR inhibitor 32µM and TSG101-PTAP inh inactive.
Screening COc1ccc(NC(=S)Nn2cnnc2)c(OC)c1 returned TSHR antag inactive, uPA surface inh inactive, PLK1 PBD inh 21µM, VDR inhibitor inconclusive and TSG101-PTAP inh inactive.
For O=C1C=C(Nc2ccccc2C(=O)O)c2ccccc2C1=O the results were TSHR antag inactive, uPA surface inh inactive, PLK1 PBD inh 11µM, VDR inhibitor inconclusive and TSG101-PTAP inh inactive.
O=C(Oc1ccccc1)N1CCC2(CC1)CN(c1ccccn1)C2 was read as VDR inhibitor inactive.
For O=C(O)CN1C(=O)/C(=C2\C(=O)N(Cc3ccccc3Cl)c3ccccc32)SC1=S the results were TSHR antag inactive, uPA surface inh inactive, PLK1 PBD inh 27µM, VDR inhibitor inactive and TSG101-PTAP inh inactive.
`O=C(O)c1ccc(COc2ccccc2/C=C2\NC(=O)N(Cc3ccccc3F)C2=O)cc1` gave TSHR antag inactive, uPA surface inh inactive, PLK1 PBD inh 26.7µM, VDR inhibitor inactive and TSG101-PTAP inh inactive.
Screening COc1ccc(N2C(=O)c3cc4ccccc4cc3C2=O)cc1 returned TSHR antag inactive, uPA surface inh inactive, PLK1 PBD inh 27µM, VDR inhibitor inconclusive and TSG101-PTAP inh inactive.
O=C(NNc1ccccc1[N+](=O)[O-])Nc1ccccc1 was read as TSHR antag inactive, PLK1 PBD inh inactive, VDR inhibitor inconclusive and TSG101-PTAP inh inactive.
